Bioassay records: PubChem, The Scripps Research Institute Molecular Screening Center
Most compounds without a hit are left out; they make up all but 4.2% or so of the library.
ssDAF-12 act – S. stercoralis DAF-12 nuclear receptor activators, primary screen, cell-based, luminescence, HEK293, GRIP1 co-expression, lit1-tk-luc; Nuclear hormone receptor DAF-12 (Strongyloides stercoralis); HEK293 ssDAF-12/GRIP1 lit1-tk-luc reporter; % of 3 µM dafachronic acid response; activation, % at 6.8 µM; 1% of 370,000 active;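 active means activation above the mean over all tested compounds plus 3 SD, cut at about 0.9% in these data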
DAX1 StAR inh – DAX1 (NR0B1) inhibitors on StAR promoter, primary screen, cell-based, luminescence, SF-1 (NR5A1), full-length DAX-1 | inhibition, % at 6.8 µM | AID 652010, 2013 | 1.1% of 370,000 active | HEK293T StAR-luciferase reporter, SF-1/DAX-1 repression relief;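 active means inhibition above the mean over all tested compounds plus 3 SD, cut at about 3.6% in these data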;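 further: higher inhibition means more luminescence from relief of DAX-1 repression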
hgDAF-12 ag – H. glycines DAF-12 receptor agonists, primary screen, cell-based, luminescence, HEK293, GAL4 fusion, UAS-luciferase; Nuclear hormone receptor DAF-12 (Heterodera glycines), GAL4 fusion; AID 687014, 2013; 1.8% of 370,000 active; HEK293 GAL4-hgDAF12 UAS-luciferase reporter, agonist luminescence; normalized to butyrate control; activation, % at 6.8 µM;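 active means activation above a cutoff set at the mean of all screened compounds plus 3 SD, cut at about 10% in these data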
SMARCA2 act – SMARCA2 (BRM) function activators, primary screen, cell-based, luminescence, high throughput. MG213 cells, MMTV-luciferase reporter, dexamethasone, overnight. activation, % at 9.1 µM. 1% of 370,000 active. AID 652017, 2013; in the data active means activation above about 7.8%
hcDAF12 agonist – H. contortus DAF-12 nuclear receptor activators, primary screen, cell-based, luminescence, HEK293, lit1-tk-luc reporter. 1.4% of 370,000 active. AID 652067, 2013. activation, % at 6.8 µM. HEK293 hcDAF-12 lit1-tk-luc reporter; 0% DMSO, 100% Δ7-dafachronic acid;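 active means activation above the mean of all tested compounds plus 3 SD, cut at about 5.5% in these data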
DAX1 inh confirm – DAX1 (NR0B1) inhibitors relieving SF-1 repression, confirmation, cell-based, luminescence, HEK293T, full-length DAX-1, SF-1 activated StAR promoter; shares compounds with DAX1 StAR inh; HEK293T StAR-promoter luciferase reporter, SF-1/DAX-1 repression; inhibition, % at 6.8 µM; 87% of 2,400 active;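 active means inhibition above the average of every tested compound plus 3 SD, cut at about 3.8% in these data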
Target sequence (P51843 whole entry, looked up): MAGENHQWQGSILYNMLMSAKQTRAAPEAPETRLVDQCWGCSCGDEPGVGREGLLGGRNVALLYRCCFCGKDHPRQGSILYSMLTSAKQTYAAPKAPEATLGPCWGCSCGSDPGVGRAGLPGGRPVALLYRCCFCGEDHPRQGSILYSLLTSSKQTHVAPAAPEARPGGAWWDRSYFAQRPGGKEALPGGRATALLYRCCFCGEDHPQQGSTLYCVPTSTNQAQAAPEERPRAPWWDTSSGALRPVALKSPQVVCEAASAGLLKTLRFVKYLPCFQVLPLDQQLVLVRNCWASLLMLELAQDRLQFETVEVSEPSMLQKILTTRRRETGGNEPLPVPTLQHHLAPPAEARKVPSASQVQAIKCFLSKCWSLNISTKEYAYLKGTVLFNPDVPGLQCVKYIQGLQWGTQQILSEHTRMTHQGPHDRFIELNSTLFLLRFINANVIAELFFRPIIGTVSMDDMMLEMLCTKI
SF1 AF2mut Luc – StAR reporter signal changes without DAX1, counter-screen for DAX1 inhibitor project, cell-based, luminescence, AF-2 mutant SF-1, transactivation | shares compounds with DAX1 StAR inh | HEK293 StAR-luciferase, SF-1 AF2 mutant | inhibition, % at 6.8 µM | 78% of 2,400 active | AID 652136, 2013;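 active means inhibition above the mean of all tested compounds plus 3 SD, cut at about 3% in these data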
LXR ag – LXR agonists, Gal4 luciferase reporter, confirmation, counter-screen for hcDAF-12 agonist project, cell-based, luminescence, HEK293, H. contortus campaign. shares compounds with hcDAF12 agonist. HEK293 Gal4-LXR tk-luc reporter, 24 h; normalized: DMSO 0%, positive control 100%. activation, % at 6.8 µM. 3,400 tested, under 10 active. AID 743027, 2013;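 active means mean percent activation of the reporter above a cutoff set as the average over tested compounds plus their standard deviation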
hcDAF12 ag – H. contortus DAF-12 receptor agonists, confirmation, cell-based, luminescence, HEK293, lit1-tk-luc, triplicate; activation, % at 6.8 µM; 61% of 3,400 active; shares compounds with hcDAF12 agonist; AID 743032, 2013; HEK293 hcDAF-12 lit1-tk-luc reporter; % of Δ7-dafachronic acid response;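 active means mean activation across triplicate tests above the threshold derived from the earlier primary screen, cut at about 5.5% in these data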
hgDAF12 conf – H. glycines DAF-12 receptor agonists, confirmation, cell-based, luminescence, HEK293, GAL4-LBD fusion | shares compounds with hgDAF-12 ag | HEK293 GAL4-hgDAF12 luciferase reporter, agonist mode; percent of butyrate response | activation, % at 6.8 µM | 80% of 3,300 active | AID 743050, 2013;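 active means mean activation over triplicate wells above the hit cutoff derived from the earlier primary screen, cut at about 11% in these data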
LXRb DAF12 ctr – LXR agonists, Gal4 luciferase reporter, confirmation, counter-screen for hgDAF-12 agonist project, cell-based, luminescence, HEK293, H. glycines campaign; shares compounds with hgDAF-12 ag; 24 h; activation, % at 6.8 µM; 3,300 tested, under 10 active; AID 743051, 2013;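 active means mean activation of the triplicate above a set limit carried over from the primary screen, none filed active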
A number is an active result; . = inactive; / = no result shown.

SMILES | ssDAF-12 act | DAX1 StAR inh | hgDAF-12 ag | SMARCA2 act | hcDAF12 agonist | DAX1 inh confirm | SF1 AF2mut Luc | hgDAF12 conf | LXRb DAF12 ctr | others
O=C(Nc1ccc2c(c1)OCCO2)c1cccnc1 | . | . | . | . | . | / | / | / | /
Cc1ccc(Cc2c(-c3ccc(Br)cc3)nc3ccc(Cl)cn23)cc1 | . | . | . | . | . | / | / | / | /
O=C1CCc2cc(S(=O)(=O)N3CCN(Cc4cccc5c4OCO5)CC3)ccc2N1 | . | . | . | . | . | / | / | / | /
Cc1cccc(-c2cc(N)n(-c3ccccc3)n2)c1 | . | 7.8 | 17.6 | . | . | 11.2 | 6.8 | 20.8 | .
CCc1ccc(NC(=O)c2onc(C)c2Cl)cc1 | 2.2 | 7.7 | 29 | . | 17 | 13 | 11 | 22 | . | LXR ag=.;hcDAF12 ag=18
O=C(C=NNc1ccccc1)c1ccccc1 | 1.8 | 7.3 | 28.7 | . | 11.9 | 17.0 | 9.1 | 24.0 | . | LXR ag=.;hcDAF12 ag=11.9
CC(=O)OCC(=O)N1N=C(c2ccc3ccccc3c2)CC1c1ccccc1 (stereo unspecified) | . | . | . | . | . | / | / | / | /
O=c1oc2cc(O)ccc2cc1-c1ccccc1 | . | . | . | . | . | / | / | / | /
Nc1nc(-c2ccc3ccccc3c2)cs1 | . | 12.3 | 17.8 | . | 6.4 | 9.9 | 7.5 | 15.2 | .
O=C(Nc1nc2ccccc2s1)NC1CCCCC1 | . | 6.1 | 18 | . | 6.1 | 10 | 6.0 | 19 | .
Cc1cc(CNC(=O)c2cc(COc3ccc(F)c(F)c3)on2)nn1C | . | 6.4 | 15.0 | . | 5.7 | 7.4 | 3.8 | 14.2 | .
Cc1cc(=O)[nH]c(SCc2nnnn2-c2ccc(Cl)cc2)n1 | . | . | . | . | . | / | / | / | /
CCn1c2ccccc2c2nnc(SCCN3CCOCC3)nc21 | . | . | . | . | . | / | / | / | /
C[C@H]1[C@@H](NCc2cccs2)CC[C@@]23CCCN2C(=O)CCC[C@@H]13 | . | / | . | / | . | / | / | / | /
Cc1ccc(NC(=O)COc2ccccc2[N+](=O)[O-])nc1 | 1.7 | 4.7 | 18.0 | . | 7.3 | 10.8 | 5.9 | 12.3 | . | LXR ag=.;hcDAF12 ag=9.3
CCOC(=O)[C@@]12CN(C(=O)OC(C)(C)C)CC=C1N(Cc1ccc(OC)cc1)C(=O)[C@H]2CC(=O)NCCCN1CCCC1=O | . | . | . | . | . | / | / | / | /
CCC(C)N(C(=O)CSc1nnc(-c2cc(OC)c(OC)c(OC)c2)o1)C(C)CC (stereo unspecified) | . | . | . | . | . | / | / | / | /
O=C(NCc1ccc(C(=O)N2CCCN(Cc3ccccc3)CC2)cc1)c1cccc(Br)c1 | . | . | . | . | . | / | / | / | /
O=C(Nc1nc2ccccc2[nH]1)NC1CCCCC1 | . | 16 | 16 | . | 5.8 | 18 | 9.7 | 21 | .
N#Cc1cccc(NC(=O)OCCCN2CCC3(CCCCC3)C2=O)c1 | . | . | . | . | . | / | / | / | /
O=C(Nc1nc2ccccc2[nH]1)c1cccs1 | . | 6.6 | 14 | . | . | 4.6 | 4.6 | 13 | .
Cc1ccc(Cn2ccc(NC(=O)c3cc(-c4ccc(F)cc4)on3)n2)cc1 | . | . | . | . | . | / | / | / | /
CCc1ccc(NC(=O)c2cnn(-c3ccccc3)c2C)cc1 | 1.1 | 6.1 | 14.8 | . | . | 11.1 | 6.0 | 18.9 | .
Cn1c(N=NC(=O)c2ccccc2)c(O)c2ccccc21 | 2.1 | 5.8 | 21 | . | 13 | 15 | 5.7 | 16 | . | LXR ag=.;hcDAF12 ag=5.9
Cc1ccc(C2c3c(-c4ccccc4)n[nH]c3C(=O)N2c2ccccc2)cc1 (stereo unspecified) | . | . | . | . | . | / | / | / | /
SMILES | ssDAF-12 act | DAX1 StAR inh | hgDAF-12 ag | SMARCA2 act | hcDAF12 agonist | DAX1 inh confirm | SF1 AF2mut Luc | hgDAF12 conf | LXRb DAF12 ctr | others
CCOC(=O)c1cc(-c2ccc3c(c2)OCCO3)n[nH]1 | . | 5.3 | 19.1 | . | . | 12.6 | 9.9 | 17.1 | .
CC(=O)Oc1ccc2c(=O)c(-c3nc4ccccc4s3)coc2c1 | . | 5.7 | 13.3 | . | 6.7 | 5.7 | . | . | . | LXR ag=.;hcDAF12 ag=9.0
O=C(NCCSc1ccccn1)c1ccc(Cl)cc1 | . | 4.5 | 21 | . | . | 10 | 4.8 | 16 | .
COC1=Nc2ccccc2N2CCN=C12 | . | . | . | . | . | / | / | / | /
O=C(NCCSc1ccccn1)c1ccc(Cl)cc1Cl | . | 7.3 | 15 | . | . | 11 | 6.6 | 18 | .
Cc1ccnc(NC(=O)c2cccc(S(=O)(=O)N3CCCc4ccccc43)c2)c1 | . | 7.7 | 13 | . | . | 9.1 | 6.4 | 12 | .
CCOC(=O)[C@@]12CCCC=C1N(CCc1ccc(Cl)cc1)C(=O)[C@H]2CC(=O)NCc1ccc(C)o1 | . | . | . | . | . | / | / | / | /
